Experimental data taken from PubChem BioAssay (EPA / NIEHS).
Active and inactive are the calls of the source. The calls were made as follows: active = hit-call score of the fitted dose curve at least 0.9, where 1 is the maximum; inactive = score below 0.9.

Key:
[1] = read-out: TIMP metallopeptidase inhibitor 2 (TIMP2), TIMP2 (gene 7077); experiment: BSK_KF3CT_TIMP2: BioMAP Diversity Plus: KF3CT Assay for TIMP metallopeptidase inhibitor 2 (TIMP2) Biomarker Activity (AID 2283071); conditions: primary human keratinocytes with fibroblasts; actives raise or lower the signal
How it was run: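 Measurements come from ELISA detection of TIMP-2 at 24 hours in a dosed human keratinocyte and foreskin fibroblast co-culture. DMSO serves as negative control and baseline.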

[2] = read-out: Transforming growth factor beta 1 (TGFb1), TGFB1 (gene 7040); experiment: BSK_KF3CT_TGFb1: BioMAP Diversity Plus: KF3CT Assay for Transforming growth factor beta 1 (TGFb1) Biomarker Activity (AID 2283072); conditions: primary human keratinocytes with fibroblasts; actives raise or lower the signal
How it was run: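 TGF-b1 ELISA on a 24 h dosed co-culture of human keratinocytes and foreskin fibroblasts; cytotoxicity tracked in parallel cultures by SRB staining.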

[3] = read-out: urokinase plasminogen activator (uPA), PLAU (gene 5328); experiment: BSK_KF3CT_uPA: BioMAP Diversity Plus: KF3CT Assay for urokinase plasminogen activator (uPA) Biomarker Activity (AID 2283075); conditions: primary human keratinocytes with fibroblasts; actives raise or lower the signal
How it was run: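 ELISA read-out of uPA 24 h after dosing human skin keratinocytes co-cultured with foreskin fibroblasts. Signal change fitted both ways relative to DMSO; sulforhodamine B on parallel cultures marks overt cytotoxicity.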

[4] = read-out: CD40, CD40 (gene 958); experiment: BSK_LPS_CD40: BioMAP Diversity Plus: LPS Assay for CD40 Biomarker Activity (AID 2283076); conditions: primary human HUVEC with PBMC; actives raise or lower the signal
How it was run: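 ELISA readout of CD40 in HUVEC/PBMC co-culture (BSK_LPS system), 24 h post-dosing; bidirectional curve fit, DMSO baseline; parallel SRB total-protein staining for cytotoxicity.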

[5] = read-out: E-selectin (Homo sapiens) (UniProt P16581); experiment: BSK_LPS_Eselectin: BioMAP Diversity Plus: LPS Assay for Eselectin Biomarker Activity (AID 2283077); conditions: primary human HUVEC with PBMC; actives raise or lower the signal
How it was run: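 ELISA readout of E-selectin, 24 h post-dose, HUVEC + PBMC co-culture (LPS system). Gain or loss of signal vs DMSO baseline, bidirectional fit.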

[6] = read-out: Interleukin-8 (IL8), CXCL8 (gene 3576); experiment: BSK_LPS_IL8: BioMAP Diversity Plus: LPS Assay for Interleukin-8 (IL8) Biomarker Activity (AID 2283078); conditions: primary human HUVEC with PBMC; actives raise or lower the signal
How it was run: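 HUVEC + PBMC co-culture, LPS-activated; test chemicals dosed, IL-8 read by ELISA at 24 h. Bidirectional curve fit vs DMSO baseline (gain or loss of signal).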

[7] = BSK_LPS_SRB: Viability Assessment in the BioMAP Diversity Plus: LPS Assay (AID 2283079); conditions: primary human HUVEC with PBMC;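 also: total protein by sulforhodamine B absorbance as a cytotoxicity measure; measured one day after compound addition; fitted in both directions against DMSO so loss or gain of signal counts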
How it was run: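 HUVEC + PBMC co-culture, LPS-stimulated; compound 24 h. 10% TCA fix, 0.1% SRB stain, A560. Bidirectional fit vs DMSO.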

[8] = read-out: Interleukin-1 alpha (IL1a), IL1A (gene 3552); experiment: BSK_LPS_IL1a: BioMAP Diversity Plus: LPS Assay for Interleukin-1 alpha (IL1a) Biomarker Activity (AID 2283080); conditions: primary human HUVEC with PBMC; actives raise or lower the signal
How it was run: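 HUVEC/PBMC co-culture, LPS system; 24 h after dosing; IL-1a by ELISA; gain or loss of signal fitted bidirectionally vs DMSO baseline.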

[9] = read-out: Monocyte Chemoattractant Protein-1 (MCP1), CCL2 (gene 6347); experiment: BSK_LPS_MCP1: BioMAP Diversity Plus: LPS Assay for Monocyte Chemoattractant Protein-1 (MCP1) Biomarker Activity (AID 2283081); conditions: primary human HUVEC with PBMC; actives raise or lower the signal;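 as to AC50: secreted MCP-1 protein quantified by ELISA in culture supernatant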
How it was run: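 ELISA read-out of MCP-1 after 24 h chemical dosing of a human umbilical vein endothelial cell/peripheral blood mononuclear cell co-culture stimulated with LPS. Gain or loss of signal fitted relative to DMSO controls.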

[10] = BSK_LPS_PGE2: BioMAP Diversity Plus: LPS Assay for Prostaglandin E2 (PGE2) Biomarker Activity (AID 2283082); conditions: primary human HUVEC with PBMC; actives raise or lower the signal
How it was run: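 Primary human endothelial cells and blood mononuclear cells, co-cultured with LPS, receive test chemical; PGE2 ELISA follows at 24 h, with SRB-stained parallel cultures flagging cytotoxicity.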

[11] = read-out: Macrophage colony-stimulating factor (MCSF), CSF1 (gene 1435); experiment: BSK_LPS_MCSF: BioMAP Diversity Plus: LPS Assay for Macrophage colony-stimulating factor (MCSF) Biomarker Activity (AID 2283083); conditions: primary human HUVEC with PBMC; actives raise or lower the signal
How it was run: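 HUVEC + PBMC co-culture (human primary), 24 h post-dose; M-CSF by ELISA; gain/loss of signal fitted bidirectionally vs DMSO baseline.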

[12] = read-out: Tumor necrosis factor (Homo sapiens) (UniProt P01375); experiment: BSK_LPS_TNFa: BioMAP Diversity Plus: LPS Assay for Tumour Necrosis Factor alpha (TNFa) Biomarker Activity (AID 2283085); conditions: primary human HUVEC with PBMC; actives raise or lower the signal;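 as to AC50: TNFa protein level quantified by ELISA in the co-culture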
How it was run: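 ELISA-based TNFa endpoint in a human endothelial–PBMC co-culture sampled 24 h post-exposure. Curves were fitted in both directions using DMSO as baseline of activity.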

[13] = read-out: Vascular cell adhesion molecule 1 (VCAM1), VCAM1 (gene 7412); experiment: BSK_LPS_VCAM1: BioMAP Diversity Plus: LPS Assay for Vascular cell adhesion molecule 1 (VCAM1) Biomarker Activity (AID 2283086); conditions: primary human HUVEC with PBMC; actives raise or lower the signal
How it was run: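 Measured by ELISA: VCAM-1 in LPS-activated HUVEC/PBMC co-cultures 24 h after treatment. Values reflect bidirectional fitting with DMSO as baseline.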

[14] = read-out: CD38, CD38 (gene 952); experiment: BSK_SAg_CD38: BioMAP Diversity Plus: SAg Assay for CD38 Biomarker Activity (AID 2283087); conditions: primary human HUVEC with PBMC; actives raise or lower the signal
How it was run: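 Measures CD38 on a human endothelial/PBMC co-culture driven by SEB and TSST-1, 24 h after compound exposure, using ELISA with fluorescence detection; DMSO defines baseline for bidirectional curve fitting.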

[15] = read-out: CD40, CD40 (gene 958); experiment: BSK_SAg_CD40: BioMAP Diversity Plus: SAg Assay for CD40 Biomarker Activity (AID 2283088); conditions: primary human HUVEC with PBMC; actives raise or lower the signal
How it was run: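 HUVEC/PBMC co-culture, 24 h post-dose; CD40 by ELISA, fluorescence intensity; bidirectional fit vs DMSO negative control.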

[16] = read-out: CD69, CD69 (gene 969); experiment: BSK_SAg_CD69: BioMAP Diversity Plus: SAg Assay for CD69 Biomarker Activity (AID 2283089); conditions: primary human HUVEC with PBMC; actives raise or lower the signal
How it was run: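 HUVEC co-cultured with PBMC were dosed with chemical, and CD69 was measured by ELISA with fluorescence read-out 24 h later. Bidirectional curve fitting used DMSO as negative control and activity baseline.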

[17] = read-out: Monocyte Chemoattractant Protein-1 (MCP1), CCL2 (gene 6347); experiment: BSK_SAg_MCP1: BioMAP Diversity Plus: SAg Assay for Monocyte Chemoattractant Protein-1 (MCP1) Biomarker Activity (AID 2283090); conditions: primary human HUVEC with PBMC; actives raise or lower the signal
How it was run: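 Values derive from bidirectional fitting of ELISA-measured MCP1 against DMSO controls. Readings were taken 24 h after dosing human vascular endothelial cells co-cultured with peripheral blood mononuclear cells under superantigen stimulation.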

[18] = read-out: Tissue Factor, F3 (gene 2152); experiment: BSK_LPS_TissueFactor: BioMAP Diversity Plus: LPS Assay for Tissue Factor Biomarker Activity (AID 2283084); conditions: primary human HUVEC with PBMC; actives raise or lower the signal
How it was run: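 HUVEC/PBMC co-culture, LPS-activated; CD142 ELISA read 24 h post-dose; bidirectional curve fit vs DMSO negative control.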

[19] = read-out: C-C motif chemokine 2 (Homo sapiens) (UniProt P13500); experiment: BSK_KF3CT_MCP1: BioMAP Diversity Plus: KF3CT Assay for Monocyte Chemoattractant Protein 1 (MCP1/CCL2) Biomarker Activity (AID 2283073); conditions: primary human keratinocytes with fibroblasts; actives raise or lower the signal
How it was run: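 KF3CT skin co-culture (keratinocytes/foreskin fibroblasts), 24 h post-dose; MCP-1 by ELISA; gain/loss of signal fit bidirectionally vs DMSO baseline.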

[20] = read-out: Matrix Metallopeptidase 9 (MMP9), MMP9 (gene 4318); experiment: BSK_KF3CT_MMP9: BioMAP Diversity Plus: KF3CT Assay for Matrix Metallopeptidase 9 (MMP9) Biomarker Activity (AID 2283074); conditions: primary human keratinocytes with fibroblasts; actives raise or lower the signal;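 as to AC50: MMP9 protein level quantified by ELISA in the co-culture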
How it was run: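 MMP-9 quantified by ELISA after 24 h chemical treatment of primary human skin keratinocyte/fibroblast co-cultures; gain or loss fitted against DMSO, with parallel SRB staining (0.1% SRB, 560 nm) for overt cytotoxicity.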

Measured: AC50

Sequence of E-selectin (Homo sapiens) (P16581 whole entry, looked up): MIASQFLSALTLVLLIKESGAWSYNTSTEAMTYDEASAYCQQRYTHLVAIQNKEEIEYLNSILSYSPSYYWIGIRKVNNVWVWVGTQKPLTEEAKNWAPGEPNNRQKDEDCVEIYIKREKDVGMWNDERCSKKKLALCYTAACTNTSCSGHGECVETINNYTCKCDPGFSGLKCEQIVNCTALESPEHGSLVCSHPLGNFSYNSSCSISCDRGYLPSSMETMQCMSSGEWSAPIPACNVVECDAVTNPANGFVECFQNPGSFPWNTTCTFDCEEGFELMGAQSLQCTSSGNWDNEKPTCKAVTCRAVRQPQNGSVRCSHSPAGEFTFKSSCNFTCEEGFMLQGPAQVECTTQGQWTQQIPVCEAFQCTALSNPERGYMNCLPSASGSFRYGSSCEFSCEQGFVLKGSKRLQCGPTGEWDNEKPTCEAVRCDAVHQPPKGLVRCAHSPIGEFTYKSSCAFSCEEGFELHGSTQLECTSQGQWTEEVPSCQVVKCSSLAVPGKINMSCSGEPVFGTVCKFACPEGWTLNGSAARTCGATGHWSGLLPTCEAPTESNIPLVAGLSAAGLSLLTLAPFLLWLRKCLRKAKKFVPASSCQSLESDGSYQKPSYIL
Sequence of Tumor necrosis factor (Homo sapiens) (P01375 whole entry, looked up): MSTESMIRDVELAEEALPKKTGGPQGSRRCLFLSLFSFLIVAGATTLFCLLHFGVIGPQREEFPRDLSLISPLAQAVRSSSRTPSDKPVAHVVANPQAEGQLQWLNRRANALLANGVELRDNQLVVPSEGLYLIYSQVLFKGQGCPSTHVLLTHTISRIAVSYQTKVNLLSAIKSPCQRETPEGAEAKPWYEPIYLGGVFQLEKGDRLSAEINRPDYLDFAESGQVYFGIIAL

CS(=O)(=O)NC(=O)c1cc(Oc2ccc(C(F)(F)F)cc2Cl)ccc1[N+](=O)[O-]
inactive: [1] | [2] | [3] | [4] | [5] | [6] | [7] | [8] | [9] | [10] | [11] | [12] | [13] | [14] | [15] | [16] | [17]

OCCOCCO
inactive: [1] | [2] | [3] | [4] | [5] | [6] | [7] | [8] | [9] | [10] | [11] | [18] | [12] | [13] | [14] | [15] | [16]

O=C(Nc1ccccc1)c1ccccc1I
inactive: [2] | [19] | [20] | [3] | [4] | [5] | [6] | [7] | [8] | [9] | [10] | [11] | [12] | [13] | [14] | [15] | [16] | [17]

O=C(O)C1C2CCC(O2)C1C(=O)O (stereo not drawn)
active: [20] 28.7 µM | [7] 18.6 µM | [8] 18.6 µM | [12] 6.16 µM
inactive: [2] | [19] | [3] | [4] | [5] | [6] | [9] | [10] | [11] | [13] | [14] | [15] | [16]

CN(C)c1ccccc1
inactive: [2] | [19] | [20] | [3] | [4] | [5] | [6] | [7] | [8] | [9] | [10] | [11] | [12] | [13] | [14] | [15] | [16]

O=[N+]([O-])c1ccc(Oc2ccc(Cl)cc2Cl)cc1
inactive: [1] | [2] | [3] | [5] | [6] | [7] | [10] | [18] | [12] | [13] | [16]
active: [4] 20 µM | [8] 27.2 µM | [9] 25.7 µM | [11] 31.1 µM | [14] 29.8 µM | [15] 20 µM | [17] 29.1 µM

CN(C)[C@@H]1C(=O)C(C(N)=O)=C(O)[C@@]2(O)C(=O)C3=C(O)c4c(O)cccc4[C@@](C)(O)[C@H]3C[C@@H]12
inactive: [1] | [2] | [20] | [3] | [4] | [5] | [6] | [7] | [8] | [9] | [10] | [11] | [18] | [12] | [13] | [14] | [15] | [16] | [17]
